ELG1 genotox: inducers of genotoxicity in HEK293T ELG1-luciferase cells | Potency, µM (top dose mostly 46 µM), without a hit: at the highest dose activity change, positive = activation, most hits filed as activators | HEK293T ELG1-luciferase reporter, luminescence, 16 h | 330,000 tested, 1.3% active; further: % of control where 0% means no effect; nearly all actives have a fitted effect of over 60% in size
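DMSO vehicle served as control against compound-treated ELG1-luciferase HEK293T cells; exposure lasted 16 hr at 37 °C and 5% CO2, followed by ONE-Glo luminescence detection after 30 min.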
KinaseGlo FLuc: counter-screen: inhibitors of Kinase-Glo firefly luciferase; Kinase-Glo luciferase, ATP luminescence, 8 min; Potency, µM (highest dose often 38.3 µM), for inactives: top-dose activity change, negative = inhibition, actives largely listed as inhibitors; Q27757; 200,000 tested, 0.28% active; further: on the % scale 0 is the no-effect control and ±100 the full control effect; nearly all actives have a fitted effect of over 60% in size
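Luminescence was the read-out, taken after 8-minute incubation at ambient temperature. Luciferase turned over luciferin with 10 uM ATP in imidazole pH 7.2 buffer containing KCl, MgCl2, Tween 20 and BSA.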
Rab9 promoter act: activates the Rab9 promoter. 320,000 tested, 2.8% active. Huh7 Rab9 promoter-luciferase reporter, luminescence, 24 h. Potency, µM (highest dose often 9.22 µM), without a hit: top-dose activation, negative = inhibition, usual class: activators; further: % of control where 0% means no effect; nearly all actives have a fitted effect of over 60% in size
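Quantitative HTS format; Huh7 Rab9-luciferase reporter cells (1500/well) receive compound 2 h post-plating, incubate 24 h at 37 °C, then get luciferase reagent for 10 min before luminescence reading.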
SMN2 splice enh: increases expression of the SMN2 splice variant; HEK293 SMN2-luciferase splicing reporter, luminescence, 30-36 h; Potency, µM (top dose mostly 46.1 µM), for inactives: top-dose activity change, positive = activation, actives largely listed as activators; 210,000 tested, 2.8% active; AID 1458; further: % of control where 0% means no effect; nearly all actives have a fitted effect of over 55% in size
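qHTS luciferase splicing reporter: luminescence rises when SMN2 exon 7 is included in transfected HEK293 cells. Compound exposure lasted 30-36 h at 37C, with 4.5 mM final sodium butyrate as control, followed by a ONE-Glo read.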
FLuc counter: inhibits or activates purified firefly luciferase, miR-21 counter-screen. purified FLuc, Km substrates, luminescence inhibition. Potency, µM (top dose mostly 57.5 µM), for the others: at the highest dose activity change, negative = inhibition, actives largely listed as inhibitors. 360,000 tested, 6.9% active. AID 588342. P08659;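 further: plate controls were vehicle for no effect and reference inhibitor for full effect; nearly all actives have a fitted effect of over 55% in size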
Target sequence (P08659 whole entry, looked up): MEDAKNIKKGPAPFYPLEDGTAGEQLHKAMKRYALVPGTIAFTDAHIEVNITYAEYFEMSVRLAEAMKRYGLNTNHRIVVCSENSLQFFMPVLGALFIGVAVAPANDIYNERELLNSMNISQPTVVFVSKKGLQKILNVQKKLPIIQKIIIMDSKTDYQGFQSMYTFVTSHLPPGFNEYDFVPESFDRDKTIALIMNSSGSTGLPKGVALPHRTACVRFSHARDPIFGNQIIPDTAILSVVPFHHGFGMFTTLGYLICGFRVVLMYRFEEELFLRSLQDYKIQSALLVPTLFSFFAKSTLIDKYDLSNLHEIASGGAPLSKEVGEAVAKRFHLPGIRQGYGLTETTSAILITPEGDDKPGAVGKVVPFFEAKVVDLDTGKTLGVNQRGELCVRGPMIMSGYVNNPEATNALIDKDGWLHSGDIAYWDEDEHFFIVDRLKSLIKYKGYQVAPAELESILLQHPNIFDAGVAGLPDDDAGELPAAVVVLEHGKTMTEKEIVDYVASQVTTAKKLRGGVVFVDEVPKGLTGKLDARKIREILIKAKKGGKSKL
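Biochemical qHTS of compounds, final roughly 60 µM downward over six points, against 10 nM purified firefly luciferase using Km concentrations of substrates (10 uM D-luciferin, 10 uM ATP) in Tris acetate pH 7.5 buffer; luminescence output.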
NPC1 prom act: activators of NPC1 promoter; Huh7 NPC1 promoter luciferase reporter, 24 h; Potency, µM (titrated, usually from 9.22 µM), inactives show at the top dose activation, actives largely listed as activators; 320,000 tested, 2.4% active; further: % of control where 0% means no effect; nearly all actives have a fitted effect of over 60% in size
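Cells: Huh7 expressing luciferase under the NPC1 promoter, 1500/well. Seeded 2 h, compound added, incubated 24 h at 37 °C. Luciferase reagent, 10 min ambient, then luminescence.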
* hit, by the source's call; ? = inconclusive; nt = no result shown; [ ] = another dose, or the depositor's remark. Rows were chosen to be rich in hits. Some 7.3% of all compounds tested hit in one or more screens of this group. The call rests on the fitted dose curve; in most records, active means well fitted curve in the direction sought with a large enough effect; inconclusive means small, poorly fitted or top-dose-only effect, or another doubt; inactive means no such curve, though single readings can be large; an effect the other way counts as inactive or inconclusive. Potency means the concentration at half of the fitted maximal effect.

SMILES	ELG1 genotox	KinaseGlo FLuc	Rab9 promoter act	SMN2 splice enh	FLuc counter	NPC1 prom act
CCN(CC)C(=O)CSc1nnc(SCc2ccc(Cl)cc2)s1	-7%	-3%	-7%	10%	19µM*	1%
CCOc1ccc(C(=O)NCCn2cc(SCC(=O)Nc3cc(C)on3)c3ccccc32)cc1	-4%	-3%	1%	-23%	12µM*	0%
CCc1ccc(NC(=O)Nc2cccs2)cc1	?	-5%	0.79µM*	14µM*	0.85µM*	1.1µM*
COc1ccc(-c2cn3cc([N+](=O)[O-])ccc3n2)cc1OC	?	-9%	?	?	15µM*	26%
Cc1ccsc1/C=N/Nc1ncc(Cl)cc1Cl	?	-10%	?	?	2.7µM*	2.8µM*
O=C(Nc1ccc(N2CCOCC2)c(Cl)c1)c1cccnc1	21µM*	0%	25%	?	?	26%
Cc1ccc(NC(=O)CNC(=O)c2ccco2)cc1Cl	11%	nt	25%	nt	-17%	22%
Cc1ccc2nc3ccc(N4CCCCCCC4)nn3c(=O)c2c1	10%	-10%	?	?	5.4µM*	?
O=C(CSc1nnc(-c2cccnc2)n1Cc1ccco1)Nc1nc(-c2ccc(F)cc2)cs1	-7%	1%	-2%	-53%	15µM*	1%
Nc1nc(SCC(=O)O)[nH]c(=O)c1N	nt	-3%[7.66 µM]	nt	-16%[9.22 µM]	nt	nt
CC1CCN(C(=O)Nc2ccc3nsnc3c2)CC1	?	-4%	4.5µM*	13%	13µM*	?
O=[N+]([O-])c1ccc(/C=N/Nc2ccc3ccccc3c2)o1	13%	15%	?	9%	11µM*	?
Clc1ccc(-c2csc(Nc3cccnc3)n2)cc1	6%	nt	27%	nt	-20%	?
COc1ccc2c(c1)c1c(c(=O)n(-c3ccc(C)cc3)c(=O)n1CC(=O)Nc1cc(C)ccc1C)n2C	nt	nt	nt	nt	-5%	nt
CCOc1ccc(-n2nc3cc(C)c(NC(=O)CC)cc3n2)cc1	nt	nt	nt	-10%	?	nt
CC(C)C[C@H](N)C(=O)N[C@H](C(=O)N[C@H](C(=O)N[C@@H](Cc1ccc(O)cc1)C(=O)N1CCC[C@H]1C(=O)N[C@@H](Cc1c[nH]c2ccccc12)C(=O)N[C@H](C(=O)N[C@@H](CCC(N)=O)C(=O)N[C@@H](CCCN=C(N)N)C(=O)O)[C@@H](C)O)C(C)C)C(C)C	nt	nt	nt	-8%	nt	nt
Cc1cc(C)n2nc(-c3ccc(F)cc3)nc2n1	?	-18%	?	?	17µM*	4µM*
CS(=O)(=O)N1CCc2cc(C(=O)NCCc3ccccc3)ccc21	nt	nt	nt	13µM*	?	nt
O=C1/C(=C/c2ccccc2)[C@@H](NC2CCCCC2)c2ccccc21	nt	-4%[7.66 µM]	nt	-9%[9.22 µM]	nt	nt
COc1ccc(C(=O)Nc2nccs2)cc1OC	?	-4%	?	7.1µM*	?	27%
COc1ccc(-c2cc(=O)c3ccccc3[nH]2)cc1	4%	-1%[39.9 µM]	0%	-7%	?	4%
O=C(Nc1ccccn1)c1ccc([N+](=O)[O-])cc1Cl	1%	2%	17%	5%	?	8%
CC(=O)Nc1ccc(NC(=O)CCc2c(C)nc3c(c(C)nn3-c3ccc(C)cc3)c2C)cc1	nt	nt	nt	6%	0%	nt
Oc1[nH]c2ccccc2c1C=Nc1ccc2c(c1)OCO2	?	?	1.8µM*	0.89µM*	7.6µM*	2µM*
CC(=O)Nc1cccc(/C(C)=N/Nc2nc3ccccc3s2)c1	?	-1%	?	11µM*	11µM*	2%
SMILES	ELG1 genotox	KinaseGlo FLuc	Rab9 promoter act	SMN2 splice enh	FLuc counter	NPC1 prom act
Cc1ccccc1C1=N/C(=C/c2cccs2)C(=O)O1	0%	-6%	3%	-21%	3.4µM*	0%
COC(=O)c1ccc(C(NC(=O)OCc2ccccc2)/C(F)=C/[C@@H](C)C(=O)Nc2ccc(OC)cc2)cc1 (some centres not stated)	nt	-1%	nt	-11%	nt	nt
CNCCCOc1ccc2c(c1)CCC2	5%	-2%	24%	11%	-1%	16%
O=c1[nH]c2ccccc2nc1/C=C/c1ccc(F)cc1	21%	nt	4µM*	nt	2.4µM*	3.2µM*
Cc1ccc(Cl)cc1-n1ncc2c(NCc3ccc(F)cc3)ncnc21	nt	nt	nt	nt	-11%	nt
Cc1nccn1CCCN1C(=O)CNC1=S	2%	-5%	0%	-3%	-2%	-2%
CCCC(C(=O)NCc1cccc(Cl)c1)N1Cc2ccccc2C1=O (configuration not stated)	nt	nt	nt	nt	-1%	nt
Cc1ccn2c(=O)c(C(=O)NCCc3ccccc3)c(O)nc2c1	nt	nt	nt	6%	3%	nt
CCCNC(=O)CSc1nc2nc(C)c(Cc3ccccc3Cl)c(C)n2n1	nt	nt	nt	-6%	2%	nt
COc1cc(/C=C/c2nc(-c3ccccc3O)n[nH]2)cc(OC)c1OC	-1%	-3%	3%	?	?	13%
Cc1ccc(C(=O)O/N=C(\N)c2ccc(C(F)(F)F)cn2)cc1	15%	nt	-5%	nt	2.1µM*	2%
COC(=O)c1sccc1NC(=O)/C=C/c1c(Cl)cccc1Cl	?	-8%	?	14µM*	12µM*	21%
CCOC(=O)C1CCCN(c2nc3c(S(=O)(=O)c4ccc(C)c(C)c4)nnn3c3ccc(Cl)cc23)C1 (configuration not stated)	nt	nt	nt	-4%	-1%	nt
COC(=O)c1ccc(COc2ccc(C(=O)c3ccccc3)cc2)o1	-8%	nt	12%	nt	-12%	14%
CC(C)c1ccc(NC(=O)c2cc3sc(Cl)cc3n2C)cc1	nt	nt	nt	-11%	3.4µM*	nt
Nc1ccc(C(=O)OCCCc2nc3cc4ccccc4cc3[nH]2)cc1	-1%	nt	19%	nt	15µM*	1%
Fc1ccc(-c2noc(-c3ccc4c(c3)CCO4)n2)cc1	?	nt	0.4µM*	nt	0.54µM*	?
Cc1cccc(NC(=O)c2cccnc2)c1C	2%	nt	-4%	nt	5%	3%
O=C1SC(SCc2ccccc2)=N/C1=C\c1ccc(C(=O)O)cc1	0%	-2%	-3%	nt	24µM*	-2%
CCN(C(=O)c1ccccc1F)c1nc(-c2ccc(OC)cc2)cs1	?	nt	2µM*	nt	8.5µM*	3.2µM*
Cc1cc(C(=O)CN2C(=O)CCC2=O)c(C)n1Cc1ccccc1	?	12%	1%	-43%	?	-6%
COC(=O)C[C@H]1c2ccccc2C2=C(C[C@@H](C)[C@H]3C(=O)N(c4ccccc4)C(=O)[C@@H]23)N1C(=O)OC	nt	-11%[7.66 µM]	nt	-5%[9.22 µM]	nt	nt
Cc1ccc(-c2nsc(NC(=O)c3oc4cc(C)c(Cl)cc4c3C)n2)cc1	nt	nt	nt	1%	4%	nt
Cc1nn(C)c2c1c(C(F)(F)F)cc(=O)n2C(C)C(=O)Nc1ccccc1F (configuration not stated)	nt	nt	nt	nt	-8%	nt

Compound activity as filed in PubChem BioAssay.
